Screening results from PubChem BioAssay.
TDP1 block = qHTS Assay for Inhibitors of Tyrosyl-DNA Phosphodiesterase (TDP1); recombinant TDP1, AlphaScreen DNA substrate cleavage; Potency, µM (top dose mostly 130 µM), for inactives: top-dose activity change, negative = inhibition, usual class: inhibitors; actives 0.28% (n = 350,000); AID 485290, 2010; further: on the % scale 0 is the no-effect control and ±100 the full control effect; nearly all actives have a fitted effect of over 40% in size
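E. coli-derived human Tdp1, 1 nM final. Cpd preinc 15 min RT; substrate 15 nM final, 5 min RT; AS bead mix 10 ug/ml final, 10 min RT. Signal loss = tyrosine-FITC cleavage. No-enzyme wells = max signal.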
DT40 TDP1 no CPT = qHTS for Inhibitors of human tyrosyl-DNA phosphodiesterase 1 (TDP1): qHTS in cells in absence of CPT. DT40 Tdp1-/- hTDP1 cells, no CPT, ATP luminescence, 48 h. actives 15% (n = 420,000). Potency, µM (doses to about 46.2 µM), without a hit: top-dose activity change, negative = growth inhibition, actives largely listed as inhibitors. AID 686978, 2013; further: on the % scale 0 is the no-effect control and ±100 the full control effect; nearly all actives have a fitted effect of over 55% in size
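A cellular qHTS used chicken DT40 cells lacking endogenous Tdp1 but carrying stably transfected human TDP1. Compounds were applied without camptothecin, and cell growth kinetics were judged by ATP-dependent luminescence after ≥48 hr.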
ClpP mod = qHTS Assay for Activators of ClpP; Potency, µM (top dose mostly 57.5 µM), without a hit: at the highest dose activity change, negative = active; purified B. subtilis ClpP, FRET peptide cleavage, 20 min; AID 651965, 2013; actives 1.9% (n = 340,000); ATP-dependent Clp protease proteolytic subunit (Bacillus subtilis (strain 168)), P80244; active means well fitted falling curve with a large enough effect; inconclusive means small, poorly fitted or top-dose-only effect; inactive means no such curve, though single readings can be large or run the other way; further: the source files actives as falling curves though it sought activators and does not explain the sign; nearly all actives have a fitted effect of over 65% in size
Target sequence (P80244 whole entry, looked up): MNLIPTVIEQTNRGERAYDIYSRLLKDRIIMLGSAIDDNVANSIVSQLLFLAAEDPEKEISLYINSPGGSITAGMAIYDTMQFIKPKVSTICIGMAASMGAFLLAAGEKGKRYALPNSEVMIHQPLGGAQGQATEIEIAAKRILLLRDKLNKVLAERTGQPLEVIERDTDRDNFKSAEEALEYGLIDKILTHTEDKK
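ClpP 10 microg/mL final, pH 8 Tris/KCl buffer with BSA, glycerol, Tween-20; compound pinned in; FRET-FV substrate; RT 20 min; Ex320/Em430; ΔFRET vs ADEP 5.8 microM, DMSO, no enzyme.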
DT40 TDP1 CPT = qHTS for Inhibitors of human tyrosyl-DNA phosphodiesterase 1 (TDP1): qHTS in cells in presence of CPT; chicken DT40 Tdp1-/-;hTDP1 cells + 20 nM CPT, ATP luminescence, 48 h; Potency, µM (series often up to 46.2 µM), without a hit: at the highest dose activity change, negative = growth inhibition, usual class: inhibitors; actives 12% (n = 420,000); further: on the % scale 0 is the no-effect control and ±100 the full control effect; nearly all actives have a fitted effect of over 55% in size
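Chicken DT40 Tdp1-/- cells complemented with human TDP1, 400 cells/well, exposed to compounds plus 20 nM camptothecin for at least 48 h at 37 C; viability read as ATP content by CellTiter-Glo luminescence.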
Starred values were filed as active, the others as inactive; ? = inconclusive; / = no result shown; [ ] = another dose, or the depositor's remark. Only some compounds are listed: those with a hit (about 17% of all), similar ones and a draw of the others. Unless noted, the call rests on the fitted dose curve; in most records, active means well fitted curve in the direction sought with a large enough effect; inconclusive means small, poorly fitted or top-dose-only effect, or another doubt; inactive means no such curve, though single readings can be large; an effect the other way counts as inactive or inconclusive. Potency means the concentration at half of the fitted maximal effect.

SMILES | TDP1 block | DT40 TDP1 no CPT | ClpP mod | DT40 TDP1 CPT
Nc1ccc(N2CCCC2)c(S(=O)(=O)Nc2cccc(C(F)(F)F)c2)c1 | 7% | 29µM* | -2% | ?
CCN(CC)C(=O)C1=C(C)N(Cc2ccccc2)C(=O)C(CC(=O)NCC2CCCCC2)C1 (centres undefined) | / | ? | -1% | ?
CC(NC(=O)Nc1ccccc1F)C(C)(C)C (centres undefined) | -4% | -4% | -1% | -9%
CCOc1ccc(-c2cccc(NS(=O)(=O)c3ccc(C)s3)c2)nn1 | 4% | ? | 2% | 23µM*
CCCCNC(=O)c1ccc2c(c1)N(CC)C(=O)c1ccccc1S2 | 5% | ? | 1% | ?
COc1ccc(CCC(=O)NC2CC(=O)N(c3ccc(C)cc3)C2)cc1 (centres undefined) | -5% | 5% | 0% | 1%
CN(C(=O)C1CCN(S(=O)(=O)c2cccs2)CC1)c1ccccc1 | 2% | 16µM* | / | ?
CC1CCN(c2ccccc2NC(=O)c2ccc(Br)o2)CC1 | 8% | ? | -4% | 16µM*
COc1ccc(CNC(=O)CN2CCN(C(c3ccccc3)c3ccccc3)CC2)cc1 | 6% | ? | / | 18µM*
Cc1cccc(Nc2nn3c(=O)c4ccccc4nc3s2)c1 | ? | -9% | ? | -3%
COc1ccc(C(c2nnnn2C2CCCCC2)N2CCN(C)CC2)c(OC)c1 (centres undefined) | 8% | -20% | 0% | -20%
COc1ccccc1N(Cc1ccccc1)S(=O)(=O)c1cccc(C(=O)Nc2ccc(C(C)=O)cc2)c1 | 5% | ? | 0% | -5%
CN(CC(=O)Nc1ccccc1Cl)C(=O)COC(=O)c1nc(Cl)c(Cl)c(Cl)c1Cl | 2% | ? | 0% | ?
CCc1cc(C(=O)Nc2ccccc2N2CCOCC2)sc1C | -4% | ? | -1% | ?
COc1ccc([C@H]2C=C(C(=O)O)O[C@@H](OCCCCO)C2)cc1 | 1% | -13% | ? | -23%
Cc1cnc(CNc2cc(-c3ccccc3C(F)(F)F)ncn2)cn1 | / | 4% | / | 4%
O=C(Nc1ccc2nc3n(c(=O)c2c1)CCCCC3)c1cc([N+](=O)[O-])ccc1F | 2% | 2.6µM* | 2% | 6.5µM*
O=C(Nc1ccccc1)c1cc(C2CCCCN2C(=O)OCCF)on1 (centres undefined) | / | ? | -3% | -36%
CCOC(=O)c1ccccc1NC(=O)COC(=O)c1cc([N+](=O)[O-])ccc1N1CCOCC1 | -1% | 6.5µM* | -4% | ?
Cc1cc(SCC(=O)Nc2c(C)n(C)n(-c3ccccc3)c2=O)nc2ccccc12 | 2% | 10% | -7% | 6%
CCC1CN(CCNC(=O)C(C)(C)O)Cc2cc(OC)ccc2O1 (centres undefined) | / | -12% | / | 0%[9.04 µM]
Cc1sc(NC(=O)c2ccco2)c(C(c2cccnc2)N2CCN(C)CC2)c1C (centres undefined) | 5% | 12µM* | -4% | 21µM*
COc1ccc(F)cc1-c1cc(NC=O)c2ncc(-c3cccc(C(F)(F)F)c3)n2c1 | / | 4.6µM* | 4% | 5.2µM*
Cc1cc(C)cc(OCC(O)CN2CCC(CN3C(=O)c4cccc5cccc(c45)C3=O)CC2)c1 (centres undefined) | 5% | ? | -19% | 15µM*
CCOc1ccccc1CNC(=O)Cn1ncn2nc(-c3cccs3)cc2c1=O | 11% | 3% | -2% | 0%
SMILES | TDP1 block | DT40 TDP1 no CPT | ClpP mod | DT40 TDP1 CPT
COC(=O)C1CCN(C(=O)COC(=O)c2ccc(N3CCCC3=O)cc2)CC1 | 0% | 0% | -3% | 4%
O=C(NCc1ccccc1Cl)c1ccc(CSc2nc3ccncc3[nH]2)cc1 | / | ? | / | -9%
CCOC(=O)C1(Cc2cccc(OC)c2)CCCN(C(=O)c2cc(C)oc2C)C1 (centres undefined) | 8% | 13µM* | -1% | 21µM*
COc1ccccc1CNc1nc(-c2ccccc2CO)c2sccc2n1 | / | ? | 5% | ?
COc1ccc(CNc2nc3ccccc3n2Cc2ccccc2)cc1OC | 6% | 18µM* | 0% | ?
Cc1ccccc1C(NC(=O)C1CCN(Cc2ccc(Oc3ccccc3)cc2)CC1)c1ccsc1 (centres undefined) | / | 18µM* | 1% | 18µM*
COc1ccc(CCC(=O)NCc2cccc(C(F)(F)F)c2)cc1 | / | -4% | -1% | -5%
COc1ccc(-c2nnn3c2nc(N2CCCC(C)C2)c2ccccc23)cc1 (centres undefined) | -4% | 29µM* | -2% | ?
CNC(=O)c1sccc1SCc1ccc(Cl)cc1Cl | 2% | 18µM* | 1% | 21µM*
COc1cccc(/C=N/NC(=O)c2ccc(OCc3cccc(Br)c3)cc2)c1 | -6% | ? | -4% | ?
Nc1ccc(Oc2ncccn2)cc1 | / | 23µM* | 3% | ?
O=C(Nc1ccc(N2CCN(C(=O)c3ccccc3)CC2)c(Cl)c1)c1ccc(Br)o1 | 2% | 21µM* | -2% | 23µM*
Cc1cc(O)c(C(C)C)cc1NC(=O)Nc1ccc([N+](=O)[O-])cc1 | / | ? | / | -14%
COc1cc(NC(=O)C2CCCN(S(=O)(=O)c3cccc4nsnc34)C2)cc(OC)c1 (centres undefined) | 4% | 21µM* | 0% | ?
Cc1ccc2oc(=O)c(/C=C(\O)c3ccco3)nc2c1 | 0% | -24% | / | 3%
COc1ccc(-c2noc(C3CC(=O)N(c4ccccc4)C3)n2)c(OC)c1 (centres undefined) | 11% | -22% | 0% | -20%
CCCn1c(=O)c2sccc2n2c(CCCC(=O)N3CCN(c4cccc(C)c4C)CC3)nnc12 | 0% | 18µM* | -2% | 21µM*
Cn1c(=O)c2c(nc(NCCCN3CCOCC3)n2Cc2cccc(Cl)c2)n(C)c1=O | 5% | ? | 0% | ?
O=C(NCc1ccco1)C1CC(c2ccc(Cl)c(Cl)c2)=NO1 (centres undefined) | 0% | 8.2µM* | 0% | 13µM*
CCCCn1c(C)csc1=Nc1cccnc1 | 3% | ? | -17% | ?
COc1ccc(/C=N/Nc2cc(C)nc3ccc(Br)cc23)cc1 | / | 8.2µM* | / | ?
CC1=C(C(=O)OC2CCC(C)CC2)C(c2ccc(O)c([N+](=O)[O-])c2)NC(=O)N1 (centres undefined) | / | -14% | 0% | -26%
Nc1nc(NCc2ccccc2)c2[nH]cnc2n1 | 3% | 1% | -4% | -9%
COc1ccc2cc(CNCc3nonc3C)c(N3CCCC(CO)C3)nc2c1 (centres undefined) | / | -13% | / | 15%[9.04 µM]
O=C(c1ccc(CS(=O)Cc2ccccc2Cl)o1)N1CCN(c2cccc(Cl)c2)CC1 (centres undefined) | 9% | ? | 0% | ?
Nc1[nH]c(C(=O)c2ccccc2)c(-c2cccc3ccccc23)c1C(=O)NCc1ccccc1 | / | 23µM* | 2% | ?
CCOc1ccccc1NC(=O)N1CCc2c(sc3c2CCCC3)C1c1ccccc1 (centres undefined) | 4% | 23µM* | -1% | ?
CS(=O)(=O)Nc1cccc(-c2ccc3ncnc(N4CCNCC4)c3c2)c1 | / | ? | / | 15µM*
